# In the supplement of paper PMC8728848:
# This is one part of a sample in which the strongest signals are shown more often than they occur.
# Columns and labels:
# Experiment in all cases: glycan array binding signal (z-score within array); higher = stronger binding
# Conditions in all cases: glycan notation: IUPAC condensed, linker removed
# [1] = target: Fuc(a1-2)Gal(b1-3)GlcNAc(b1-3)[Fuc(a1-3)[Gal(b1-4)]GlcNAc(b1-6)]Gal(b1-4)Glc
# How it was run: (§1)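 From the Consortium for Functional Glycomics database, 3228 arrays were curated, keeping only those whose protein sequence was available. Binding is given as a within-array Z-score averaged across arrays sharing a protein sequence and across linkers. Negative Z-scores can be read as non-binding.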
# [2] = target: Fuc(a1-2)Gal(b1-3)GlcNAc(b1-3)[Neu5Ac(a2-6)Gal(b1-4)GlcNAc(b1-6)]Gal(b1-4)Glc
# How it was run: as §1
# [3] = target: Fuc(a1-2)Gal(b1-4)[Fuc(a1-3)]GlcNAc(b1-3)GalNAc
# How it was run: as §1
# [4] = target: Fuc(a1-2)[Gal(a1-3)]Gal(b1-3)GlcNAc(b1-2)Man(a1-3)[Fuc(a1-2)[Gal(a1-3)]Gal(b1-3)GlcNAc(b1-2)Man(a1-6)]Man(b1-4)GlcNAc(b1-4)[Fuc(a1-6)]GlcNAc
# How it was run: as §1
# [5] = target: Fuc(a1-2)[GalNAc(a1-3)]Gal(b1-4)[Fuc(a1-3)]GlcNAc(b1-3)GalNAc
# How it was run: as §1
# [6] = target: Fuc(a1-2)[GalNAc(a1-4)]Gal(b1-4)GlcNAc
# How it was run: as §1
# [7] = target: Fuc(a1-3)[Gal(b1-4)]GlcNAc(b1-2)Man(a1-3)[Fuc(a1-3)[Gal(b1-4)]GlcNAc(b1-2)Man(a1-6)]Man(b1-4)GlcNAc(b1-4)[Fuc(a1-6)]GlcNAc
# How it was run: as §1
# [8] = target: Fuc(a1-3)[Gal(b1-4)]GlcNAc(b1-6)GalNAc
# How it was run: as §1
# [9] = target: Gal(a1-3)Fuc(a1-2)Gal(b1-4)GlcNAc(b1-3)[Gal(a1-3)Fuc(a1-2)Gal(b1-4)GlcNAc(b1-6)]GalNAc
# How it was run: as §1
# [10] = target: Gal(a1-3)Gal(b1-4)[Fuc(a1-3)]GlcNAc
# How it was run: as §1
# Gal(a1-3)GalNAc = target: Gal(a1-3)GalNAc
# How it was run: as §1
# [11] = target: Gal(b1-4)GlcNAc(b1-2)Man(a1-3)[Gal(b1-4)GlcNAc(b1-2)Man(a1-6)]Man(b1-4)GlcNAc(b1-4)[Fuc(a1-6)]GlcNAc
# How it was run: as §1
# [12] = target: Gal(b1-4)GlcNAc(b1-2)[Gal(b1-4)GlcNAc(b1-6)]Man(a1-6)[Gal(b1-4)GlcNAc(b1-2)Man(a1-3)]Man(b1-4)GlcNAc(b1-4)GlcNAc
# How it was run: as §1
# [13] = target: Gal(b1-4)GlcNAc(b1-3)Gal(b1-4)GlcNAc
# How it was run: as §1
# Gal(b1-6)Gal = target: Gal(b1-6)Gal
# How it was run: as §1
# [14] = target: Gal3S(b1-4)[Fuc(a1-3)]Glc6S
# How it was run: as §1
# Gal4S(b1-4)GlcNAc = target: Gal4S(b1-4)GlcNAc
# How it was run: as §1
# Gal6S(b1-4)Glc = target: Gal6S(b1-4)Glc
# How it was run: as §1
# Gal6S(b1-4)GlcNAc = target: Gal6S(b1-4)GlcNAc
# How it was run: as §1
# Glc(a1-4)Glc = target: Glc(a1-4)Glc
# How it was run: as §1
# [15] = target: GlcNAc(a1-4)Gal(b1-3)GlcNAc
# How it was run: as §1
# [16] = target: GlcNAc(a1-4)Gal(b1-4)GlcNAc(b1-3)Gal(b1-4)GlcNAc
# How it was run: as §1
# [17] = target: GlcNAc(a1-4)Gal(b1-4)GlcNAc(b1-3)Gal(b1-4)[Fuc(a1-3)]GlcNAc(b1-3)Gal(b1-4)[Fuc(a1-3)]GlcNAc
# How it was run: as §1
# [18] = target: GlcNAc(b1-3)[GlcNAc(b1-6)]GalNAc
# How it was run: as §1
# Kdn(a2-3)Gal(b1-3)GlcNAc = target: Kdn(a2-3)Gal(b1-3)GlcNAc
# How it was run: as §1
# [19] = target: Man(a1-2)Man(a1-3)[Man(a1-2)Man(a1-6)]Man(a1-6)[Man(a1-2)Man(a1-2)Man(a1-3)]Man
# How it was run: as §1
# [20] = target: Man(a1-2)Man(a1-3)[Man(a1-2)Man(a1-6)]Man(a1-6)[Man(a1-2)Man(a1-2)Man(a1-3)]Man(b1-4)GlcNAc(b1-4)GlcNAc
# How it was run: as §1
# [21] = target: Man(a1-2)Man(a1-6)[Man(a1-3)]Man(a1-6)[Man(a1-2)Man(a1-2)Man(a1-3)]Man(b1-4)GlcNAc(b1-4)GlcNAc
# How it was run: as §1
# [22] = target: Neu5Ac(a2-3)Gal(b1-3)GlcNAc(b1-3)GalNAc
# How it was run: as §1
# [23] = target: Neu5Ac(a2-3)Gal(b1-4)[Fuc(a1-3)]GlcNAc(b1-3)GalNAc
# How it was run: as §1
# [24] = target: Neu5Ac(a2-3)Gal6S(b1-4)[Fuc(a1-3)]GlcNAc
# How it was run: as §1
# [25] = target: Neu5Ac(a2-6)Gal(b1-4)GlcNAc(b1-2)Man(a1-3)[Neu5Ac(a2-6)Gal(b1-4)GlcNAc(b1-2)Man(a1-6)]Man(b1-4)GlcNAc(b1-4)GlcNAc
# How it was run: as §1
# [26] = target: Neu5Ac(a2-6)Gal(b1-4)GlcNAc(b1-2)Man(a1-6)Man(b1-4)GlcNAc(b1-4)GlcNAc
# How it was run: as §1
# [27] = target: Neu5Ac(a2-6)GlcNAc(b1-4)GlcNAc
# How it was run: as §1
# [28] = target: Neu5Ac(a2-6)GlcNAc(b1-4)GlcNAc(b1-4)GlcNAc
# How it was run: as §1
# [29] = target: Neu5Ac9Ac(a2-3)Gal(b1-4)GlcNAc
# How it was run: as §1
binder,measurement,setting,value
"NanI (Corynebacterium diphtheriae), C6JSW7 (protein) MTNTLESNPMTTTTGALTITFATTCDGPLAHIPHHLDLNIIHGRIQGTTAHRRIDAEDPDGLDDGLPHHLCLSVDTTGTHLFIDGYEAFSTTQTEWFDTSELTLNPHGDLTIIDHQILNHAPTPRQARNLAPAAEPLVWFAGSHLSTRDTQRISHLTHGSLRLLMKTRGTGQGGVAFQAHTINGDLTLEIIDGTLIFSVRCHDEDYVRITAPGRWDDGQIYDVVIVCGRGATDIYVDGQQLIHSPGAAFFNDLSGELSVHIGTAASGVRLFGEVQSGMIYPHVFNHHQVQRLATVEPIATQALFDCLLDGAQSYRIPSLITTDSGVIIAGADKRVSIANDAPNDIDFVLRRSVDGGRTWQPPRTILQLPDTACVTDSVLLQDHTTGRIFAFLDQFPAGIGQPNAAFGTGFDADGNRIGHFADGSTCTMPREVDQLEASFFSDPHTAPPGIVFQHPSCHLWMLTSDDDGLTWSTPRDLTPDVKEEWMRFCGTSPGNGIQLQRDTHAGRLLIPMYYTKGDQFFAAALYSDDHGDTWHRGESPDLEMYESTLVEASDGSVLLWARNQHPSGAVAHARSTDGGHSWSQVTFNPNVPEIFSQPNALRVTNPDGIIFANASQLLPFRGRGVLRMSTNDGASWQHNRVFNPRHYVYQCMTQLPDGSIGLLWEREMQGLFFSIIPMTWIMQGYAL",glycan array binding signal (z-score),[1],0.007
same,glycan array binding signal (z-score),[2],0.292
same,glycan array binding signal (z-score),[3],6.81
same,glycan array binding signal (z-score),[4],0.442
same,glycan array binding signal (z-score),[5],3.26
same,glycan array binding signal (z-score),[6],-0.77
same,glycan array binding signal (z-score),[7],4.32
same,glycan array binding signal (z-score),[8],3.36
same,glycan array binding signal (z-score),[9],0.813
same,glycan array binding signal (z-score),[10],-1.04
same,glycan array binding signal (z-score),Gal(a1-3)GalNAc,-0.16
same,glycan array binding signal (z-score),[11],0.309
same,glycan array binding signal (z-score),[12],8.52
same,glycan array binding signal (z-score),[13],-0.586
same,glycan array binding signal (z-score),Gal(b1-6)Gal,0.892
same,glycan array binding signal (z-score),[14],-0.197
same,glycan array binding signal (z-score),Gal4S(b1-4)GlcNAc,-0.503
same,glycan array binding signal (z-score),Gal6S(b1-4)Glc,-0.205
same,glycan array binding signal (z-score),Gal6S(b1-4)GlcNAc,-0.815
same,glycan array binding signal (z-score),Glc(a1-4)Glc,-0.173
same,glycan array binding signal (z-score),[15],-0.205
same,glycan array binding signal (z-score),[16],4.05
same,glycan array binding signal (z-score),[17],9.15
same,glycan array binding signal (z-score),[18],-0.477
same,glycan array binding signal (z-score),Kdn(a2-3)Gal(b1-3)GlcNAc,0.075
same,glycan array binding signal (z-score),[19],0.157
same,glycan array binding signal (z-score),[20],-0.074
same,glycan array binding signal (z-score),[21],1.28
same,glycan array binding signal (z-score),[22],-0.319
same,glycan array binding signal (z-score),[23],3.03
same,glycan array binding signal (z-score),[24],-0.34
same,glycan array binding signal (z-score),[25],0.411
same,glycan array binding signal (z-score),[26],-0.415
same,glycan array binding signal (z-score),[27],0.019
same,glycan array binding signal (z-score),[28],-0.157
same,glycan array binding signal (z-score),[29],-0.533
